Compound activity as filed in PubChem BioAssay.
The list is not random: actives were taken first. Their share in the collection is about 2.7%.
CFTR F508del cor – correctors of CFTR F508del function in bronchial epithelial cells; hit rate 0.36% among 350,000; activity (quench increase), % at 7.58 µM; CFBE cells, YFP halide quenching; stimulated with forskolin plus potentiator P3; % fluorescence drop versus neutral controls;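 active = mean added fluorescence quench of at least 8% versus neutral control, with both replicates also reaching 8%; inconclusive = only one of the mean or replicate conditions met; inactive = mean below 8% and not both replicates reaching 8%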;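 note: cells transiently co-express mutant CFTR-F508del with the halide-sensitive YFP; corrector assay measuring rescue of mutant channel to the surface after 24 h compound exposure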
PGC1a acetyl inh – lowers PGC1a acetylation signal in U2OS cells. hit rate 0.17% among 350,000. inhibition, % at 15.6 µM. AlphaScreen anti-acetyl-lysine; with virally co-expressed GCN5 acetyltransferase. AID 651687;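 active = every replicate shows inhibition of at least 40%; inconclusive = mean inhibition at least 40% but some replicate below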
EWS-Fli inh – blocks EWS/Fli oncoprotein-driven transcription. inhibition, % at 12.6 µM. hit rate 0.67% among 350,000. AID 651661. A673 NR0B1-luciferase reporter, viability-normalised;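 active = mean inhibition of at least 50% after viability correction, with every replicate also passing that limit; inconclusive = mean reaches 50% but only one of two replicates passes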;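 note: firefly luciferase signal divided by Alamar Blue viability fluorescence both relative to DMSO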
HIV Env fusion – inhibitors of HIV Env-mediated cell fusion | hit rate 1.1% among 360,000 | HeLa-JRFL Env/CEM21 cell fusion, luciferase | AID 651610 | inhibition, % at 12.3 µM;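 active = mean replicate inhibition score of at least 50 and every replicate individually at or above 50; inconclusive = only one of the two criteria met; inactive = mean below 50 and not all replicates reaching 50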
INS-1E GSIS act – GLuc luminescence reporter in INS-1E cells, primary screen for activators of glucose-dependent secretion of insulin | activation, % at 16.6 µM | hit rate 0.61% among 370,000 | INS-1E GLuc reporter insulin secretion, 2-3 h;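 active = lowest replicate activation of at least 40%, so every replicate reaches that level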
PAX8 inh HTS – inhibitors of PAX8 transcriptional activity in RMG-I cells; RMG-I TPO-luciferase reporter, SteadyGlo, 24 h; inhibition, % at 12.6 µM; hit rate 1.2% among 360,000; AID 652154;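 active = mean replicate inhibition at least 60% with every replicate also reaching 60%; inconclusive = only one of the two criteria is met; inactive = mean below 60% and not all replicates reaching 60%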;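 note: luciferase light reporting Pax8 driven TPO promoter activity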
DNA binding – DNA binding small molecules. shares compounds with EWS-Fli inh. salmon sperm DNA acridine orange fluorescence polarization. AC35, µM (highest dose often 68 µM). hit rate 2% among 640;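 active = fitted curve reaches a 35% signal fall AC35 below twice the sample's top valid tested dose, actives reach about 48 µM in these data; inactive = the rest, including activity in the rising direction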;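 note: lower polarization ratio signals compound binding to DNA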
Hits are given with their value; - = inactive; ? = inconclusive; . = no result given; ! = a repeat was not active.

SMILES | CFTR F508del cor | PGC1a acetyl inh | EWS-Fli inh | HIV Env fusion | INS-1E GSIS act | PAX8 inh HTS | DNA binding
COc1ccc(/C=N/NS(=O)(=O)c2ccc(C)cc2)cc1OC(=O)c1ccccc1 | . | - | . | . | . | . | .
CN1CCN(C(=O)C[C@H]2CC[C@H](NC(=O)c3ccc4c(c3)OCO4)[C@@H](CO)O2)CC1 | - | - | - | - | - | - | .
c1ccc(-c2ccc([C@H]3[C@H]4CNC[C@@H]3N4Cc3cc(-c4ccccc4)on3)cc2)cc1 | - | - | 58 | . | - | - | -
COc1ccc(CCC(C)NCC2CCCCC2)cc1 (stereo unspecified) | . | - | 90 | - | - | - | -
N#CC1C=Cc2ccccc2N1C(=O)c1ccccc1 (stereo unspecified) | - | - | - | - | - | - | .
C[C@@H]1CN([C@@H](C)CO)C(=O)c2cccc(N(C)C)c2O[C@@H]1CN(C)Cc1ccc(C(=O)Nc2ccccc2N)cc1 | - | - | 53.8 | - | . | - | -
COc1ccccc1-c1cn(CC[C@H]2CC[C@H](NC(=O)c3ccccc3F)[C@H](CO)O2)nn1 | - | - | - | - | - | - | .
COc1ccc(-c2oc(=O)c3cc(OC)c(OC)cc3c2-c2ccc3c(c2)OCO3)cc1 | - | - | - | - | - | - | .
O=C(Nc1ccc(Br)cc1)c1ccc(F)c(S(=O)(=O)N2CCN(c3ccccn3)CC2)c1 | - | - | 59 | - | - | - | -
COc1ccc(/C=C/C(=O)NC(=S)N2CCCCC2)cc1OC | - | - | - | - | - | - | .
COc1cccc(-c2cnc3c(NC=O)cc(-c4cccc(NC(C)=O)c4)cn23)c1 | - | - | - | - | - | - | .
COc1ccc(CNc2ncc(-c3ccc(F)cc3)n2C)c2ccccc12 | - | - | 82 | - | - | - | -
C[C@H](O)C#Cc1ccc2c(c1)O[C@@H](CN(C)Cc1ccc(-c3ccccc3)cc1)[C@H](C)CN([C@@H](C)CO)S2(=O)=O | - | - | 67! | - | - | 87 | -
CCn1c(C)cc(C(=O)CN2C(=O)c3ccccc3S2(=O)=O)c1C | - | . | 78 | 98 | - | - | -
CCNC(=O)C[C@@H]1CC[C@@H]2[C@@H](COc3ccc(NC(=O)NC(C)C)cc3C(=O)N2C)O1 | - | - | - | - | - | - | .
O=C(/C=C/c1ccc(Cl)cc1Cl)N(Cc1ccc(Cl)cc1)C1CCS(=O)(=O)C1 (stereo unspecified) | . | . | 70.3 | - | - | - | -
CC(=O)c1cccc(NC(=O)c2ccc3c(c2)OCO3)c1 | - | - | - | - | . | - | .
COc1ccc2c3c([nH]c2c1)[C@H](CO)N(C(=O)C1CCCCC1)CC31CCN(Cc2nccs2)CC1 | - | - | - | . | - | - | .
CCC(CO)Oc1cc(NCc2ccccc2)c2ncn(C(C)C)c2c1 (stereo unspecified) | - | - | - | - | . | - | .
COc1cccc(Cn2c(-c3nonc3N)nc3ccccc32)c1 | . | - | . | . | . | . | .
O=C(COC(=O)c1ccc[nH]c1=O)Nc1ccc(N2CCCCC2)cc1 | - | - | 75 | 62 | - | - | -
C[C@@H]1CCCCO[C@@H](CN(C)Cc2ccc(C(F)(F)F)cc2)[C@H](C)CN([C@H](C)CO)C(=O)c2cc(N(C)C)ccc2O1 | - | - | - | - | - | - | .
Brc1ccc(CSc2nnc(-c3ccco3)o2)cc1 | . | . | 82 | - | - | - | -
CS(=O)(=O)Nc1ccc2c(c1)[C@@H]1C[C@H](CC(=O)NCc3ccccc3)O[C@H](CO)[C@@H]1O2 | - | - | - | - | - | - | .
CCOc1ccc(N=Nc2ccc(O)c3ncccc23)cc1 | - | . | 57.8 | - | - | - | -
SMILES | CFTR F508del cor | PGC1a acetyl inh | EWS-Fli inh | HIV Env fusion | INS-1E GSIS act | PAX8 inh HTS | DNA binding
Cc1ccccc1Nc1nc(N)nc(COC(=O)c2cccc(S(=O)(=O)N(C)C)c2)n1 | - | - | - | - | - | - | .
C[C@@H]1CN([C@@H](C)CO)C(=O)c2cc(NC(=O)Nc3ccccc3)ccc2O[C@@H]1CN(C)Cc1ccc(C(=O)Nc2ccccc2N)cc1 | - | - | 58 | - | - | - | -
Oc1c(C(c2ccc(Cl)cc2)N2CCCC2)cc(Cl)c2cccnc12 (stereo unspecified) | - | . | 53 | - | - | 70 | -
C[C@H](CO)N1C[C@H](C)[C@@H](CN(C)Cc2ccc(C(F)(F)F)cc2)OCCCC[C@H](C)Oc2ccc(NS(=O)(=O)c3ccc(F)cc3)cc2C1=O | - | - | 56 | - | - | 94 | -
CN(C)c1ccc(C=c2c3ccccc3n3c2c2c([n+]3C)CCCC2)cc1 | - | - | 53 | - | - | 91 | 6.5µM
COc1cc(/C=N/NS(=O)(=O)c2ccc(C)cc2)ccc1OCc1cccc(C(=O)O)c1 | - | - | 79.4 | 72.0 | - | 91.3 | -
O=C(CCCN1C(=O)/C(=C/c2ccccc2Cl)SC1=S)NNC(=O)c1ccc(Cl)cc1Cl | - | - | 72.1 | 56.6 | . | - | -
CN(C)C(=O)C[C@H]1CC[C@@H]2[C@H](COc3ccc(NC(=O)C4CC4)cc3C(=O)N2C)O1 | - | - | - | . | - | - | .
O=C1Nc2ccccc2C1=Nc1ccccc1-c1ccccc1 | - | . | 54.8 | - | - | - | -
Cc1ccccc1N=Nc1c(O)n(C)c2ccccc12 | - | - | 60 | - | - | - | -
C[C@H]1CN([C@@H](C)CO)C(=O)c2cc(C#CCN(C)C)cnc2O[C@H]1CN(C)C(=O)NC1CCCCC1 | . | - | - | - | - | - | .
C[C@H](CO)N1C[C@H](C)[C@H](CN(C)Cc2ccc(C(=O)Nc3ccccc3N)cc2)Oc2ccc(NS(=O)(=O)c3cccs3)cc2C1=O | - | - | 53.9 | . | - | . | -
C[C@H]1CN([C@@H](C)CO)C(=O)Cc2cc(NC(=O)Nc3ccc4c(c3)OCO4)ccc2O[C@@H]1CN(C)C(=O)Nc1cccc2ccccc12 | - | - | - | - | - | - | .
Cc1ccc(C(=O)CN2C(=O)c3ccccc3S2(=O)=O)cc1 | - | - | 77 | 78 | - | 71 | -
CC(=O)c1ccc(NC(=O)c2noc3c2CCC3)cc1 | - | - | 59.7 | - | - | - | -
O=C(C[C@@H]1C[C@H]2c3cc(NC(=O)NC4CCCC4)ccc3O[C@H]2[C@@H](CO)O1)NCc1ccncc1 | - | - | - | - | - | - | .
Nc1ccc(Cn2ccc3c4c(N)nc(N)nc4ccc32)cc1 | - | - | 70 | - | - | 70 | -
CC1(C)N=C(N)N=C(N)N1c1cccc(CC(=O)Nc2ccccc2)c1 | - | . | - | - | . | - | .
CCCCCCN(C(=O)CCCCCN1C(=O)NC(c2ccc(Cl)cc2)C(C(=O)OCc2ccccc2)=C1C)C(C(=O)NCCCC)c1ccc(OCC(=O)OC)c(C(=O)OC)c1 (stereo unspecified) | - | . | 66.0 | - | - | - | -
COc1cccc(S(=O)(=O)Nc2ccc3c(c2)C(=O)N(C)[C@@H]2CC[C@@H](CC(=O)O)O[C@H]2CO3)c1 | - | - | - | - | - | - | .
COc1cc2c(cc1OC)C(C1C(=O)CC(C)(C)CC1=O)N(C(=O)CCl)CC2 (stereo unspecified) | - | . | - | - | - | - | .
CCOc1ccc(N=Nc2cc(C(C)C)ccc2O)cc1 | . | - | . | . | - | - | .
CCS(=O)(=O)Nc1ccc2c(c1)C(=O)N(C)C[C@H](OC)[C@H](C)CN(C)[C@@H](C)CO2 | - | - | - | - | - | . | .
